In PubChem BioAssay:
For part of these data: Entries with a potency or affinity are not part of this list. Activity calls are given as the source filed them. Unless noted, no rule for the calls is given here.

What was measured:
[1] = antimalarial activity against Dd2 strain (AID 2302;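 active = growth inhibition above 50% at the single 2 µM test dose, taken to imply half-maximal potency below 2 µM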;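 also: 0% = DMSO untreated growth and 100% = chloroquine plus artemisinin killed control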); conditions: P. falciparum Dd2 in RBCs, LDH growth readout, 72 h; at 2 µM; stronger effect = higher value
[2] = human hepatoma cell viability loss – ATP luminescence, cytotoxicity control for P. falciparum antimalarial project, primary screen (AID 2303;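 active = inhibition above 50%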;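 also: 0% = DMSO wells and 100% = digitonin-killed cells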); conditions: HepG2 viability, 24-48 h, at 10 µM, stronger effect = higher value
[3] = target: L-lactate dehydrogenase (Plasmodium falciparum (isolate CDC / Honduras)) (UniProt Q27743); experiment: PfLDH activity inhibition – cell lysate, 3D7 strain, counter-screen for P. falciparum growth inhibition project (AID 2304);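 also: 0% = vehicle and 100% = reference inhibitor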; conditions: P. falciparum 3D7 crude extract, LDH APAD/NBT absorbance; at 2 µM; stronger effect = higher value
L-lactate dehydrogenase (Plasmodium falciparum (isolate CDC / Honduras)), sequence (Q27743 whole entry, looked up): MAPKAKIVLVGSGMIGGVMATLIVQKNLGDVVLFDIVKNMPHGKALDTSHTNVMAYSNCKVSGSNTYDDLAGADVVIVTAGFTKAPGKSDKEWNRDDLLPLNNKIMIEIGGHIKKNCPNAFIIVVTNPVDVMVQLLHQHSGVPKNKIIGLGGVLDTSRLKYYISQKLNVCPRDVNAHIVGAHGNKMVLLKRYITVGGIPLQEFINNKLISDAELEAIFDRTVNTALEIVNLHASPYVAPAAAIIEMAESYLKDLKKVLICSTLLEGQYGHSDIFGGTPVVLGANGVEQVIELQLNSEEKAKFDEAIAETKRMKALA

[4] = inhibition of 3D7 malaria parasite growth – strain 3D7 (AID 2306);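 also: 0% = DMSO wells and 100% = chloroquine plus artemisinin control wells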; conditions: P. falciparum 3D7 erythrocytic growth, LDH absorbance, 72 h; at 2 µM; stronger effect = higher value
[5] = target: Calcium-dependent protein kinase 1 (Plasmodium falciparum (isolate 3D7)) (UniProt P62344); experiment: PfCDPK1 kinase inhibitors, biochemical, TCAMS library (AID 1159585; cut-off not given, nearly all actives have IC50 up to about 0.98 µM;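 also: inhibitors leave more ATP so luminescence rises with inhibition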); conditions: recombinant PfCDPK1, Kinase-Glo ATP depletion luminescence
Calcium-dependent protein kinase 1 (Plasmodium falciparum (isolate 3D7)), sequence (P62344 whole entry, looked up): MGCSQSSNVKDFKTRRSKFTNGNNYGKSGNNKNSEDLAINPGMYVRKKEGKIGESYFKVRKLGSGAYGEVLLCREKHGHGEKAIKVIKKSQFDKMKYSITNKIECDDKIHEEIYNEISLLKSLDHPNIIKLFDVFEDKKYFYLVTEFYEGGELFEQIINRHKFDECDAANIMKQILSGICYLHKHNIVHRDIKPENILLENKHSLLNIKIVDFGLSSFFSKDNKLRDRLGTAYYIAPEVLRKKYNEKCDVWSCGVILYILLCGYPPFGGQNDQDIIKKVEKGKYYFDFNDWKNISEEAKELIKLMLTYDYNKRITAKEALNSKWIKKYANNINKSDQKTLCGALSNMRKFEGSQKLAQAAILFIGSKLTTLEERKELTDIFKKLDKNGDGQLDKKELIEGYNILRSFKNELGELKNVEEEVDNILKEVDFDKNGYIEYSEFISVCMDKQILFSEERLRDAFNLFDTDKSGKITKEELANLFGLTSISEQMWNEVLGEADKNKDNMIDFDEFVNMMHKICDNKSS

[6] = target: Plasmodium falciparum protein kinase 6 (PK6, PF3D7_1337100) (UniProt Q8IDW1); experiment: PfPK6 kinase inhibitors, biochemical, TCAMS library (AID 1159586); conditions: recombinant PfPK6, Kinase-Glo ATP depletion luminescence
Plasmodium falciparum protein kinase 6 (PK6, PF3D7_1337100), sequence (Q8IDW1 1-305): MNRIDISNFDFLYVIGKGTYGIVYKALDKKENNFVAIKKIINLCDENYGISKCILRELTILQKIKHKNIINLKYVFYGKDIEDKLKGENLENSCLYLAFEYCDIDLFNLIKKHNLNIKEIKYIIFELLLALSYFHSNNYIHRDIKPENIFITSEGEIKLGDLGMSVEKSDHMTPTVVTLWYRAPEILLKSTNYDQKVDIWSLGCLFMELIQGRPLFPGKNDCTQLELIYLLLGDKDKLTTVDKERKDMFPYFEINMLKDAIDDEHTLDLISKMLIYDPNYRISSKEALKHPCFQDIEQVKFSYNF

[7] = target: Protein kinase 7 (PK7), Plasmodium falciparum 3D7 (PF3D7_0213400) (UniProt Q7YTF7); experiment: inhibition of Plasmodium PK7 catalytic activity – biochemical, TCAMS antimalarial set, Kinase-Glo luminescence (AID 1159587); conditions: recombinant PfPK7, Kinase-Glo ATP depletion luminescence
Protein kinase 7 (PK7), Plasmodium falciparum 3D7 (PF3D7_0213400), sequence (Q7YTF7 1-343): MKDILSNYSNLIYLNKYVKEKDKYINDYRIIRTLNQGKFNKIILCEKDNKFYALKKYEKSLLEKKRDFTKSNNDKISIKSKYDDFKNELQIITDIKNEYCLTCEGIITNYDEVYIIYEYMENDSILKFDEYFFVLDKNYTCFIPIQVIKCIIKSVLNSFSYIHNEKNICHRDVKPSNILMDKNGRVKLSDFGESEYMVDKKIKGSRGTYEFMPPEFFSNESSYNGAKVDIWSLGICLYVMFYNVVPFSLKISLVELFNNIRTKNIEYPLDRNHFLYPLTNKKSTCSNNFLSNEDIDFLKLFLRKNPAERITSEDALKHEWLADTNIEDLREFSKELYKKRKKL

[8] = target: Calcium-dependent protein kinase 4 (Plasmodium falciparum (isolate 3D7)) (UniProt Q8IBS5); experiment: PfCDPK4 kinase inhibitors, biochemical, TCAMS library (AID 1159588; cut-off not given, nearly all actives have IC50 up to about 0.91 µM); conditions: recombinant PfCDPK4, Kinase-Glo ATP depletion luminescence
Calcium-dependent protein kinase 4 (Plasmodium falciparum (isolate 3D7)), sequence (Q8IBS5 whole entry, looked up): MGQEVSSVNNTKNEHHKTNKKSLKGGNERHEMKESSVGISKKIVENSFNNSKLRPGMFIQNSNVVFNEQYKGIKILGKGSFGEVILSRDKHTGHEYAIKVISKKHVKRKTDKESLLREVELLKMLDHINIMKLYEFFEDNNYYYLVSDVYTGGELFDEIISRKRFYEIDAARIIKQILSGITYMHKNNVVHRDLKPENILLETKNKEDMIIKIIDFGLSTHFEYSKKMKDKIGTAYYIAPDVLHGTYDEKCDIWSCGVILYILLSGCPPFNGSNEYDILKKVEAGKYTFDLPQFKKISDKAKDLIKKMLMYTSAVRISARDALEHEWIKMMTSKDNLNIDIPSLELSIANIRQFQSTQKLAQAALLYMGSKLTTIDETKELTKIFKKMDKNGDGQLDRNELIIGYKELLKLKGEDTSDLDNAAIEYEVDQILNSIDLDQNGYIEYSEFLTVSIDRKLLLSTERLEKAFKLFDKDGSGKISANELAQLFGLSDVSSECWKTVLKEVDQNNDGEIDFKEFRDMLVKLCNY

COc1cccc2c(C)cc(NCc3ccc(Cl)cc3)nc12
active: growth inhibition [4] 97%
inactive: growth inhibition [1] 5% | inhibition [2] 7% | inhibition [3] 5% | outcome [5] | outcome [6] | outcome [7] | outcome [8]

O=C(NC1CCN(Cc2ccccc2)CC1)c1ccc(-c2nc3cc(Cl)c(F)cc3[nH]2)cc1
active: growth inhibition [1] 100% | growth inhibition [4] 100%
inactive: inhibition [2] 13% | inhibition [3] 3% | outcome [5] | outcome [6] | outcome [7] | outcome [8]

COc1cc(Cc2cnc(N)nc2N)cc(OC(C)C)c1OC
active: growth inhibition [4] 91%
inactive: growth inhibition [1] 15% | inhibition [2] 10% | inhibition [3] 0% | outcome [5] | outcome [6] | outcome [7] | outcome [8]

COc1cc2c(cc1OC)C(c1ccc(Br)cc1)CN(C)CC2 (configuration not stated)
inactive: growth inhibition [1] -3% | inhibition [2] 8% | inhibition [3] -3% | outcome [5] | outcome [6] | outcome [7] | outcome [8]
active: growth inhibition [4] 86%

COc1ccc(NC(=O)/C=C/c2ccccc2Cl)cc1OCCN1CCC(O)(c2ccc(Cl)c(C(F)(F)F)c2)CC1
active: growth inhibition [4] 101%
inactive: growth inhibition [1] 9% | inhibition [2] 37% | inhibition [3] -1% | outcome [5] | outcome [6] | outcome [7] | outcome [8]

Cc1ccc(C)c(Sc2ccc(NC(=O)CN3CCN(C(=O)c4ccco4)CC3)cc2)c1
active: growth inhibition [1] 93% | growth inhibition [4] 96%
inactive: inhibition [2] 28% | inhibition [3] 1% | outcome [5] | outcome [6] | outcome [7] | outcome [8]

C[C@H](NC(=O)c1c(OC2CN(C(c3ccccc3)c3ccccc3)C2)c(-c2ccccc2)nc2ccccc12)C1CCCCC1
active: growth inhibition [1] 74% | growth inhibition [4] 92%
inactive: inhibition [2] 0% | inhibition [3] 2% | outcome [5] | outcome [6] | outcome [7] | outcome [8]

O=C(/C=C/c1ccc(Cl)c(Cl)c1)NCCCCCN1CCC(c2cn[nH]c2-c2ccccc2)CC1
inactive: growth inhibition [1] -2% | inhibition [2] 28% | inhibition [3] -2% | outcome [5] | outcome [6] | outcome [7] | outcome [8]
active: growth inhibition [4] 85%

Cc1ccc(NC(=O)NC2CCN(CCCCCNC(=O)/C=C/c3ccc(Cl)c(Cl)c3)CC2)cc1
inactive: growth inhibition [1] 19% | inhibition [2] 41% | inhibition [3] -2% | outcome [5] | outcome [6] | outcome [7] | outcome [8]
active: growth inhibition [4] 102%

COCCNCc1ccc(-c2cccc(CNC3CCN(Cc4ccccc4)CC3)c2)cc1
active: growth inhibition [1] 101% | growth inhibition [4] 100%
inactive: inhibition [2] 30% | inhibition [3] 0% | outcome [5] | outcome [6] | outcome [7] | outcome [8]

O=C(/C=C/c1ccc(C(F)(F)F)cc1)NCCCCCN1CCN(C(=O)Nc2ccc(Cl)c(Cl)c2)CC1
inactive: growth inhibition [1] -4% | inhibition [2] 37% | inhibition [3] 5% | outcome [5] | outcome [6] | outcome [7] | outcome [8]
active: growth inhibition [4] 95%

COc1ccc(CCNCCCCCCNCCCc2ccc(Cl)cc2)cc1OC
inactive: growth inhibition [1] 2% | inhibition [2] 36% | inhibition [3] 1% | outcome [5] | outcome [6] | outcome [7] | outcome [8]
active: growth inhibition [4] 96%

COc1cc(F)c2nccc([C@@H](O)CN3CCC(NCc4cc5c(cc4F)OCCO5)CC3)c2c1
inactive: growth inhibition [1] 45% | inhibition [2] 23% | inhibition [3] -1% | outcome [5] | outcome [6] | outcome [7] | outcome [8]
active: growth inhibition [4] 99%

O=C(N[C@@H](CC1CCCCC1)C(=O)NC1CCCCC1)c1ccc(O)c(-c2cccc(C(F)(F)F)c2)c1
inactive: inhibition [2] -7% | inhibition [3] -1% | outcome [5] | outcome [6] | outcome [7] | outcome [8]
active: growth inhibition [1] 95% | growth inhibition [4] 100%

COc1ccc(NC(=O)/C=C/c2ccc(-c3ccc(-c4noc(C)n4)cc3)cc2)cc1OCCN(C)C
inactive: growth inhibition [1] 31% | inhibition [2] 14% | inhibition [3] -3% | outcome [5] | outcome [6] | outcome [7] | outcome [8]
active: growth inhibition [4] 81%

CCCCCCOc1ccc(C(=O)NCCC2CCN(CCCCCNC(=O)C=Cc3ccc(Cl)c(Cl)c3)CC2)cc1
inactive: growth inhibition [1] 10% | inhibition [2] 13% | inhibition [3] 0% | outcome [5] | outcome [6] | outcome [7] | outcome [8]
active: growth inhibition [4] 99%

O=C(Nc1cccc(-c2nc3ccccc3s2)c1)c1ccccc1[N+](=O)[O-]
inactive: growth inhibition [1] 9% | inhibition [2] 0% | inhibition [3] 0% | outcome [5] | outcome [6] | outcome [7] | outcome [8]
active: growth inhibition [4] 85%

CC(=O)N(C)c1cccc(C(=O)Nc2cccc(-c3cccc(-c4nc5c(C)cccc5[nH]4)c3)c2)c1
active: growth inhibition [4] 89%
inactive: growth inhibition [1] 41% | inhibition [2] 15% | inhibition [3] -9% | outcome [5] | outcome [6] | outcome [7] | outcome [8]

CCNC(=O)Nc1cccc(-c2cccc(-c3nc4ccc(C(F)(F)F)cc4[nH]3)c2)c1
active: inhibition [2] 50% | growth inhibition [4] 91%
inactive: growth inhibition [1] 32% | inhibition [3] 2% | outcome [5] | outcome [6] | outcome [7] | outcome [8]

O=C(NCC(CCN1CCC(c2c[nH]c3ccccc23)CC1)c1ccccc1)Nc1ccc(Cl)c(Cl)c1 (configuration not stated)
active: growth inhibition [1] 53% | growth inhibition [4] 101%
inactive: inhibition [2] 46% | inhibition [3] 5% | outcome [5] | outcome [6] | outcome [7] | outcome [8]

CCN(CC)CCN(Cc1ccc(-c2ccc(C(F)(F)F)cc2)cc1)C(=O)Cn1nc(-c2ccc(C(F)(F)F)cc2)ccc1=O
inactive: inhibition [2] 44% | inhibition [3] -2% | outcome [5] | outcome [6] | outcome [7] | outcome [8]
active: growth inhibition [1] 83% | growth inhibition [4] 100%

C=CCn1c(SCC(=O)Nc2cc(Cl)ccc2Cl)nc2sc(C)cc2c1=O
active: growth inhibition [1] 96% | growth inhibition [4] 97%
inactive: inhibition [2] 8% | inhibition [3] 0% | outcome [5] | outcome [6] | outcome [7] | outcome [8]

CC(C)(C)c1ccc(/C=C/C(=O)NCCCCCN2CCC(c3c[nH]c4ccccc34)CC2)cc1
inactive: growth inhibition [1] 12% | inhibition [3] 8% | outcome [5] | outcome [6] | outcome [7] | outcome [8]
active: inhibition [2] 70% | growth inhibition [4] 91%

O=C(Nc1cc(C(F)(F)F)cc(C(F)(F)F)c1)c1cc(C(F)(F)F)cc(C(F)(F)F)c1
active: growth inhibition [1] 86% | growth inhibition [4] 101%
inactive: inhibition [2] 21% | inhibition [3] 2% | outcome [5] | outcome [6] | outcome [7] | outcome [8]

N#CC(NC(=O)C=Cc1ccccc1)c1ccccc1 (configuration not stated)
active: growth inhibition [4] 95%
inactive: growth inhibition [1] 3% | inhibition [2] 3% | inhibition [3] -8% | outcome [5] | outcome [6] | outcome [7] | outcome [8]

Cc1cc2nc(-c3ccc(C(=O)NC4CCN(Cc5ccccc5)CC4)cc3)[nH]c2cc1C
active: growth inhibition [1] 99% | growth inhibition [4] 93%
inactive: inhibition [2] -6% | inhibition [3] -5% | outcome [5] | outcome [6] | outcome [7] | outcome [8]

CN1C(C)(C)CC(NC(=O)c2ccc(-c3cc4cc(Cl)c(Cl)cc4[nH]3)o2)CC1(C)C
active: growth inhibition [4] 101%
inactive: growth inhibition [1] 43% | inhibition [2] 21% | inhibition [3] -4% | outcome [5] | outcome [6] | outcome [7] | outcome [8]

Cc1ccc(NC(=O)c2ccc(CN3CCCN(Cc4cccc(O)c4)CC3)cc2)cc1
inactive: growth inhibition [1] 31% | inhibition [2] 39% | inhibition [3] -5% | outcome [5] | outcome [6] | outcome [7] | outcome [8]
active: growth inhibition [4] 90%

COC(=O)c1sc(-c2ccc(Cl)cc2)cc1N(CCCN1CCC(N2CCCCC2)CC1)S(=O)(=O)c1ccc(C)cc1
inactive: inhibition [2] 25% | inhibition [3] -2% | outcome [5] | outcome [6] | outcome [7] | outcome [8]
active: growth inhibition [1] 86% | growth inhibition [4] 103%

CCOC(=O)c1cnc2c(C(F)(F)F)cccc2c1Nc1ccc(O)cc1
active: growth inhibition [1] 67% | growth inhibition [4] 96%
inactive: inhibition [2] -7% | inhibition [3] 2% | outcome [5] | outcome [6] | outcome [7] | outcome [8]

CCCc1ccc(NC(=O)c2ccc(CN3CCCN(Cc4ccc(OC)cc4)CC3)cc2)cc1
active: growth inhibition [4] 81%
inactive: growth inhibition [1] -4% | inhibition [2] 47% | inhibition [3] 0% | outcome [5] | outcome [6] | outcome [7] | outcome [8]

Nc1ncc(-c2cc3ccccc3o2)c(N)n1
active: growth inhibition [4] 81%
inactive: growth inhibition [1] 2% | inhibition [2] -3% | inhibition [3] 0% | outcome [5] | outcome [6] | outcome [7] | outcome [8]

CCCc1ccc(N2C(N)=NC(N)=NC2(C)C)cc1
inactive: growth inhibition [1] -2% | inhibition [3] 6% | outcome [5] | outcome [6] | outcome [7] | outcome [8]
active: inhibition [2] 59% | growth inhibition [4] 94%

CN(C)CCCNC(=O)c1ccccc1Sc1ccccc1C#N
inactive: growth inhibition [1] 3% | inhibition [2] 11% | inhibition [3] 2% | outcome [5] | outcome [6] | outcome [7] | outcome [8]
active: growth inhibition [4] 89%

C=CCOC(=O)N1CCC(CNCc2cccc(-c3ccc(-c4nc5ccc(C(F)(F)F)cc5[nH]4)cc3)c2)C1 (configuration not stated)
active: growth inhibition [1] 96% | growth inhibition [4] 102%
inactive: inhibition [2] 28% | inhibition [3] -3% | outcome [5] | outcome [6] | outcome [7] | outcome [8]

COc1ccc(CNC2Cc3ccccc3C2)cc1-c1ccc(S(=O)(=O)NCCc2ccccn2)s1
inactive: growth inhibition [1] 22% | inhibition [2] 11% | inhibition [3] 0% | outcome [5] | outcome [6] | outcome [7] | outcome [8]
active: growth inhibition [4] 92%

Cc1ccc(NC(=O)c2ccc(CN3CCCN(Cc4cccc(C#N)c4)CC3)cc2)cc1F
inactive: growth inhibition [1] 19% | inhibition [2] 49% | inhibition [3] -3% | outcome [5] | outcome [6] | outcome [7] | outcome [8]
active: growth inhibition [4] 98%

CC(=O)Nc1cccc(C(=O)Nc2cccc(-c3ccc(-c4nc5c(C)cccc5[nH]4)s3)c2)c1
active: inhibition [2] 75% | growth inhibition [4] 99%
inactive: growth inhibition [1] 26% | inhibition [3] 4% | outcome [5] | outcome [6] | outcome [7] | outcome [8]

COc1ccc(Nc2nc(NC3CCN(C)CC3)cc(-c3ccc(OC)cc3)n2)cc1
active: growth inhibition [1] 51% | inhibition [2] 62% | growth inhibition [4] 100%
inactive: inhibition [3] 4% | outcome [5] | outcome [6] | outcome [7] | outcome [8]
